The supplement of paper PMC10849652
The full data set covers some 7,900 targets. This sample favours those with a hit. About 0.6% of all pairs of compound and target were hits.

Each target was assayed with c1cn2cc(-c3ccc4cn[nH]c4c3)nc(Nc3ccc(N4CCOCC4)cc3)c2n1 [entospletinib] (assay: log2 fold change, soluble protein after heating vs DMSO (PISA); higher = thermal stabilisation; K562 cells, 10 uM, 30 min; active = over 0.2 and 3.5 SD of the protein, either way, in both replicates (recomputed)).
How it was run: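 K562 cells at 2×10^6 cells/mL were treated for 30 min with 10 μM compound, and aliquots were heated for 3 min over 48°C-58°C before pooling. Extraction used PBS with 0.5% NP-40 at 4°C, and soluble protein was the supernatant after 21,000xg for 90 min, measured by TMTpro 16plex LC-MS/MS with channel sums equalised. Thermal stability values, relative to control samples and from duplicates, are log2 fold changes.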

Chain of UniProt Q9NRP0 (Q9NRP0 whole entry, looked up): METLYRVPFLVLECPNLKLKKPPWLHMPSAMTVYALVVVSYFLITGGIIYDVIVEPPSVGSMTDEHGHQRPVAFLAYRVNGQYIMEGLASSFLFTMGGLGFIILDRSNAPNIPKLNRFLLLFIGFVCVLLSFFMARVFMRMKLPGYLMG
Chain of UniProt P35749 (P35749 whole entry, looked up): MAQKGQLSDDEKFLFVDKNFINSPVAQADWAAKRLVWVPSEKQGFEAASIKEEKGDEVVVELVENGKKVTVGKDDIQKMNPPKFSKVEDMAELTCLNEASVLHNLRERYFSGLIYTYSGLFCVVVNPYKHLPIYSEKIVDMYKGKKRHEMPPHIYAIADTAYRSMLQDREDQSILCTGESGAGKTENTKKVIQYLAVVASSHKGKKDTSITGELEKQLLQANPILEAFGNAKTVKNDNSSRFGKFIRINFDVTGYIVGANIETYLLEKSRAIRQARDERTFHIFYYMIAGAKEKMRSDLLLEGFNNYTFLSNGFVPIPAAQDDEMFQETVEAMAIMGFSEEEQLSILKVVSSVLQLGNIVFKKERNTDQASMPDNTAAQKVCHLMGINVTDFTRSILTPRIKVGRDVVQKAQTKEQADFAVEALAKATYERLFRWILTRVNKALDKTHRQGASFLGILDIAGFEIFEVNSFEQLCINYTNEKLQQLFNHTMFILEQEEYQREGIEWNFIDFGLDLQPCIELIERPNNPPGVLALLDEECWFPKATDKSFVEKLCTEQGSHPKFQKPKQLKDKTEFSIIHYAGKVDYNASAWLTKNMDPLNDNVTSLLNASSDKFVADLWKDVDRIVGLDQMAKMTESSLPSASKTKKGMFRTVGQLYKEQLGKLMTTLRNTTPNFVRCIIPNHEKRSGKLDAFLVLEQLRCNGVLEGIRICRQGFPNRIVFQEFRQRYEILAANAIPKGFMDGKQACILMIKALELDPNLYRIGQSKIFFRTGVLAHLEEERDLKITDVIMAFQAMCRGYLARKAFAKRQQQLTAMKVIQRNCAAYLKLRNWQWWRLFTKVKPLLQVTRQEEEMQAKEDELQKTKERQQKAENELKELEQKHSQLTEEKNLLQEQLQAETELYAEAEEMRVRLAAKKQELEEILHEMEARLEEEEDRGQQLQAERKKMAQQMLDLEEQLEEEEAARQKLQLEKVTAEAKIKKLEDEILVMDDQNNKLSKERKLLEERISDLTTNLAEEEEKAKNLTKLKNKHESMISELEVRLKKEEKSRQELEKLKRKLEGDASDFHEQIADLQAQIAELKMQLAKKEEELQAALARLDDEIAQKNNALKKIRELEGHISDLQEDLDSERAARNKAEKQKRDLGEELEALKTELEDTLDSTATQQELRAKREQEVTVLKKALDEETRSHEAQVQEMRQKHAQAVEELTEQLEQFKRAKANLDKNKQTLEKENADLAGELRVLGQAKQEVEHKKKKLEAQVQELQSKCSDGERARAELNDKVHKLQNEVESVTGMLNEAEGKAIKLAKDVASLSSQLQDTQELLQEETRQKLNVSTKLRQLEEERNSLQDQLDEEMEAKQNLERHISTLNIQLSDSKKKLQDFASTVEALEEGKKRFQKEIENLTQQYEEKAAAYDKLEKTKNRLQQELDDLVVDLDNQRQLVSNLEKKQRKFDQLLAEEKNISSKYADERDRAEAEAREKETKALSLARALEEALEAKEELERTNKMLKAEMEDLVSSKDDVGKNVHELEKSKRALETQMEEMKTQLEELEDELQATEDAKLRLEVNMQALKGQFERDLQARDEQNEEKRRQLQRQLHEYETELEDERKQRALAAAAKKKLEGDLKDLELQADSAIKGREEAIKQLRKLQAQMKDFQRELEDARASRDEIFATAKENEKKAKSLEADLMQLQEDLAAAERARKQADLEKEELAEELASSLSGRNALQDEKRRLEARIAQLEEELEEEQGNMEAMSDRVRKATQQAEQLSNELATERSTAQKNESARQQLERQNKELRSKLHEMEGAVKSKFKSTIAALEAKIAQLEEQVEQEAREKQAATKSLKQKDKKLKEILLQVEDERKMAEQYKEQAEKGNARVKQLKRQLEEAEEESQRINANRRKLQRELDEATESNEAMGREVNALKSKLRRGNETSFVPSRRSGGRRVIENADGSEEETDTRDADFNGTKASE
Chain of UniProt P19338 (P19338 whole entry, looked up): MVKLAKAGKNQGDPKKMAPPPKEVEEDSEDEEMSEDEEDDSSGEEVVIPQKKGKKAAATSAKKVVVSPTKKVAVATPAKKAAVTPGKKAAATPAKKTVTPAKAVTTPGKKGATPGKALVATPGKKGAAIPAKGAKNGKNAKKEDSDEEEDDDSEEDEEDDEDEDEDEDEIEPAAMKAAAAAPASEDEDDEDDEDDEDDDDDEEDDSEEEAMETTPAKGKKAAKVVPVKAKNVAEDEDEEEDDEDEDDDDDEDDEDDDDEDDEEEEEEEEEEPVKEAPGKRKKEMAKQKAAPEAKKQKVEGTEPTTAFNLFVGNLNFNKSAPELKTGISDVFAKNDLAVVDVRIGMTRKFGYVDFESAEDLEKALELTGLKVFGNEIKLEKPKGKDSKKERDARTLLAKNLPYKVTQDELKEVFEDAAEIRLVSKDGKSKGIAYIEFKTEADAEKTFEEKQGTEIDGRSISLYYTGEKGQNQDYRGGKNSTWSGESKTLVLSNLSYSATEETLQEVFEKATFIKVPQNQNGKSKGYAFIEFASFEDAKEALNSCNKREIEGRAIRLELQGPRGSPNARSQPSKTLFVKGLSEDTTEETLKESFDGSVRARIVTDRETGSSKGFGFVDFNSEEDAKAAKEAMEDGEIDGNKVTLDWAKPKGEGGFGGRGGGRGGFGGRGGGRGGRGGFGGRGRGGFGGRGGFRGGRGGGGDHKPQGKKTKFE
Chain of UniProt Q8NI08 (Q8NI08 whole entry, looked up): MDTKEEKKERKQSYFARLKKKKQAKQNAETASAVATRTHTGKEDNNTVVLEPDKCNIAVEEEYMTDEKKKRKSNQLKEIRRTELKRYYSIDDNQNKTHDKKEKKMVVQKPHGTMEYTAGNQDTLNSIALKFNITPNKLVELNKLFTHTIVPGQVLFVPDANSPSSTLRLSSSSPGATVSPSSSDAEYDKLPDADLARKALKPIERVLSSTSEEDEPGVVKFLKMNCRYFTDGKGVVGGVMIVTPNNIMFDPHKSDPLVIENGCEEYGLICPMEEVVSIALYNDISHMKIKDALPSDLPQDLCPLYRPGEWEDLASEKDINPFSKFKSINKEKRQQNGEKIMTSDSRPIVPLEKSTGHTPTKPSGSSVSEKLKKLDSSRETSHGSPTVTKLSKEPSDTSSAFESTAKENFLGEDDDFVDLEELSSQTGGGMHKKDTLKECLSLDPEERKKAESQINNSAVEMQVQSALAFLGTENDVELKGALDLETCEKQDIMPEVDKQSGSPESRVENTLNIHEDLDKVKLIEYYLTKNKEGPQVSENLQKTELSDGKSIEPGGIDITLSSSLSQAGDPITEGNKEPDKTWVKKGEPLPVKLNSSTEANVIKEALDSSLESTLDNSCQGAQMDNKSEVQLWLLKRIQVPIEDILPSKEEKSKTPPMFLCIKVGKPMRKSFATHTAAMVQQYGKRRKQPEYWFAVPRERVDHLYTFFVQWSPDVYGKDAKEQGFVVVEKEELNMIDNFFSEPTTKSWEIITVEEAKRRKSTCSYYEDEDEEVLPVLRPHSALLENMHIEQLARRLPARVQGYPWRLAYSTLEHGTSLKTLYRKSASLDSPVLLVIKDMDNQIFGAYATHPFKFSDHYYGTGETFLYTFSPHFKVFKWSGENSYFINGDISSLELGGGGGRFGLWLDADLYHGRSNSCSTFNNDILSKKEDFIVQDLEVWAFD
Chain of UniProt Q9H4L5 (Q9H4L5 whole entry, looked up): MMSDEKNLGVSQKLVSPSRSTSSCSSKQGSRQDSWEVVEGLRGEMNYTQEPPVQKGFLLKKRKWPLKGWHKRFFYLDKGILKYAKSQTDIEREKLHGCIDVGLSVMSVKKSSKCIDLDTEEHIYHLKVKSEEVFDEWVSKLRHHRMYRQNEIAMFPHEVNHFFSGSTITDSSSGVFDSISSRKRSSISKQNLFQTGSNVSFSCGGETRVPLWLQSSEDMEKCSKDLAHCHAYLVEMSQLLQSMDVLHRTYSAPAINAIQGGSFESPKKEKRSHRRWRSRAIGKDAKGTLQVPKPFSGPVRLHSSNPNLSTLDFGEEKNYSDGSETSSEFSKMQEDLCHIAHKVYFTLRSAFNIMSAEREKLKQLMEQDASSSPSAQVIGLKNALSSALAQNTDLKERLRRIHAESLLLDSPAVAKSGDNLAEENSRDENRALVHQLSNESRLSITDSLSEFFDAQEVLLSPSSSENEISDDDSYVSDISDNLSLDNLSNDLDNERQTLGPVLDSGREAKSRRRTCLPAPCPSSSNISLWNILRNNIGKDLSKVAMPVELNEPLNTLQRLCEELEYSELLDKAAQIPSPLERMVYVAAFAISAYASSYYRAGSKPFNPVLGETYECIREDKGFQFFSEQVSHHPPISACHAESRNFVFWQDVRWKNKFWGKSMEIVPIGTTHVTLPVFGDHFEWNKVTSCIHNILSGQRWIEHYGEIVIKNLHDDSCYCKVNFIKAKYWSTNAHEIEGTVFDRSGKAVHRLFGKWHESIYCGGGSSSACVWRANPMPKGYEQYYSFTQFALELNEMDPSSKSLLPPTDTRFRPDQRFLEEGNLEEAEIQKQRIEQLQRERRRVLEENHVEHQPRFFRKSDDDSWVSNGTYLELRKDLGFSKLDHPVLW
Chain of UniProt Q8WUY8 (Q8WUY8 whole entry, looked up): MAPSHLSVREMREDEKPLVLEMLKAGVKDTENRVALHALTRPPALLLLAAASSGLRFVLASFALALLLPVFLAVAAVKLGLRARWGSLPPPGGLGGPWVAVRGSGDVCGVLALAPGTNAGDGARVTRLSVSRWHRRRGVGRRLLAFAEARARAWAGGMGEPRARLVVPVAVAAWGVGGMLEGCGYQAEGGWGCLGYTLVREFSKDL

log2 fold change, inactive:
MRPS35 (UniProt P82673) 0.036, OSTC (UniProt Q9NRP0) 0.034, NCL (UniProt P19338) 0.102, MYH11 isoform 2 (UniProt P35749) -0.047, NAT14 (UniProt Q8WUY8) 0.007, NCOA7 (UniProt Q8NI08) 0.003, NUDT1 (UniProt P36639) 0.018, ORC3 isoform 2 (UniProt Q9UBD5) 0.114, OSBPL3 (UniProt Q9H4L5) 0.171, MINK1 (UniProt Q8N4C8) -0.026
